How the values were obtained:
[1] = target: T1, Serine/threonine-protein kinase TBK1 (Homo sapiens) (UniProt Q9UHD2); details: at 1 µM;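 also: values are mean inhibition of TBK1, screened as part of the GSK published kinase inhibitor set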
T1 sequence (whole entry): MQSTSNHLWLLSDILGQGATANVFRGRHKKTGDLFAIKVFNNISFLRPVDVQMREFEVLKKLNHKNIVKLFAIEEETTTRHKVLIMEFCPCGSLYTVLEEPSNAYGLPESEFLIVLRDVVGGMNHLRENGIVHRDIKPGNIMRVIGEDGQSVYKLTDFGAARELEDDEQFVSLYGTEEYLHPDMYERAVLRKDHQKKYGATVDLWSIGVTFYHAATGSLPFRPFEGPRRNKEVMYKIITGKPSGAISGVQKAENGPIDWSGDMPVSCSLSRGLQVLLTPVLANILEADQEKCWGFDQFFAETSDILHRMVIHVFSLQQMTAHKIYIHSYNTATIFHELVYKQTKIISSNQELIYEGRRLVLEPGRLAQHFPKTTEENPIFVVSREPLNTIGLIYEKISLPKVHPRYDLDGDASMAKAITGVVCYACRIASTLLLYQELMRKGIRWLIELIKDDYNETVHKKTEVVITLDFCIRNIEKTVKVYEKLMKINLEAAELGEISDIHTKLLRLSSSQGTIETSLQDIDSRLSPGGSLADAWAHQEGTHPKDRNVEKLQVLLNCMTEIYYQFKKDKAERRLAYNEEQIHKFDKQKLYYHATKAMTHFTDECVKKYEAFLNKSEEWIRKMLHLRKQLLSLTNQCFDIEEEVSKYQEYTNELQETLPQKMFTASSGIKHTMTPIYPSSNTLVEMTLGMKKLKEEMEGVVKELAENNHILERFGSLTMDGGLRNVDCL

[2] = target: T2, Testis-specific serine/threonine-protein kinase 1 (Homo sapiens) (UniProt Q9BXA7); details: at 0.1 µM
T2 sequence (whole entry): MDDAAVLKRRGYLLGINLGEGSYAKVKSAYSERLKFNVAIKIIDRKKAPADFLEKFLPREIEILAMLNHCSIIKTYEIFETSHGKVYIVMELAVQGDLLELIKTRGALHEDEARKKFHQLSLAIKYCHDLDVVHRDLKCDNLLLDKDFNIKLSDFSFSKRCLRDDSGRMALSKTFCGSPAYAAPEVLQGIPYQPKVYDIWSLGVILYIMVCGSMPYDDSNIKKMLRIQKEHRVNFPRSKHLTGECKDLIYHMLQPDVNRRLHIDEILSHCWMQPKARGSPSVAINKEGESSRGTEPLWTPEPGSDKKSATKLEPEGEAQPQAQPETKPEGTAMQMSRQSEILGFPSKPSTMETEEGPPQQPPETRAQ

[3] = target: T2, Testis-specific serine/threonine-protein kinase 1 (Homo sapiens); details: at 1 µM
[4] = target: T3, Testis-specific serine/threonine-protein kinase 2 (Homo sapiens) (UniProt Q96PF2); details: at 0.1 µM
T3 sequence (whole entry): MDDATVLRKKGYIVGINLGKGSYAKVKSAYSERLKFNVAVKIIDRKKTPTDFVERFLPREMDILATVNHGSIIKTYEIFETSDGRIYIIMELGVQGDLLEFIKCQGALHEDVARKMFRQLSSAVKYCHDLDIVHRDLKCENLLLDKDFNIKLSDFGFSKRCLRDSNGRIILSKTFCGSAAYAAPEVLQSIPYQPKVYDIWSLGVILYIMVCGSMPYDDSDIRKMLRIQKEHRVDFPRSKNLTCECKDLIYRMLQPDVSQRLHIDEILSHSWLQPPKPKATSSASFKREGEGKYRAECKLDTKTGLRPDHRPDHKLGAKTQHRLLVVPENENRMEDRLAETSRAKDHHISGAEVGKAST

[5] = target: T3, Testis-specific serine/threonine-protein kinase 2 (Homo sapiens); details: at 1 µM
[6] = target: Casein kinase I isoform alpha (Homo sapiens) (UniProt P48729); details: at 0.1 µM
[7] = target: Casein kinase I isoform alpha (Homo sapiens) (UniProt P48729); details: at 1 µM
[8] = target: Casein kinase I isoform gamma-1 (Homo sapiens) (UniProt Q9HCP0); details: at 0.1 µM
[9] = target: Casein kinase I isoform gamma-1 (Homo sapiens) (UniProt Q9HCP0); details: at 1 µM
[10] = target: Casein kinase I isoform gamma-2 (Homo sapiens) (UniProt P78368); details: at 0.1 µM
[11] = target: Casein kinase I isoform gamma-2 (Homo sapiens) (UniProt P78368); details: at 1 µM
[12] = target: Casein kinase I isoform gamma-3 (Homo sapiens) (UniProt Q9Y6M4); details: at 0.1 µM
[13] = target: Casein kinase I isoform gamma-3 (Homo sapiens) (UniProt Q9Y6M4); details: at 1 µM
[14] = target: Cyclin-dependent kinase 1 (Homo sapiens) (UniProt P06493); details: at 0.1 µM
[15] = target: Cyclin-dependent kinase 1 (Homo sapiens) (UniProt P06493); details: at 1 µM
[16] = target: Cyclin-dependent kinase 2 (Homo sapiens) (UniProt P24941); details: at 0.1 µM
[17] = target: Cyclin-dependent kinase 2 (Homo sapiens) (UniProt P24941); details: at 1 µM
[18] = target: Cyclin-dependent kinase 2 (Homo sapiens) (UniProt P24941); details: at 0.1 µM; remark: listed apart in the source
[19] = target: Cyclin-dependent kinase 2 (Homo sapiens) (UniProt P24941); details: at 1 µM; remark: listed apart in the source
[20] = target: CDK3/Cyclin E (Homo sapiens) (UniProt P24864+Q00526); details: at 0.1 µM;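 also: reported percentages are mean inhibition values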
CDK3/Cyclin E (Homo sapiens), sequence (P24864 whole entry, looked up): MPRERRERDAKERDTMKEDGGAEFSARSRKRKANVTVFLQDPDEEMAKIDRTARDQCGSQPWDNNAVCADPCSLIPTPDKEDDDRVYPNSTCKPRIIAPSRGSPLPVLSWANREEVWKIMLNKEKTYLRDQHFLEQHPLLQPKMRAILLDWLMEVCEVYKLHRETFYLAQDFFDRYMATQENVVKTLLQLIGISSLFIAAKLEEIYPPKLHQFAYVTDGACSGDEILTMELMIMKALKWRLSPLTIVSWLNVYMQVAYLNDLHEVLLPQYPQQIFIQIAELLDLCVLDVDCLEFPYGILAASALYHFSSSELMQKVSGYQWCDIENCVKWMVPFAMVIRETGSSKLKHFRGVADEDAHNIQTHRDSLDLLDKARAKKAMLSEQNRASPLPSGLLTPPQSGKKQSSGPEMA
CDK3/Cyclin E (Homo sapiens), sequence (Q00526 whole entry, looked up): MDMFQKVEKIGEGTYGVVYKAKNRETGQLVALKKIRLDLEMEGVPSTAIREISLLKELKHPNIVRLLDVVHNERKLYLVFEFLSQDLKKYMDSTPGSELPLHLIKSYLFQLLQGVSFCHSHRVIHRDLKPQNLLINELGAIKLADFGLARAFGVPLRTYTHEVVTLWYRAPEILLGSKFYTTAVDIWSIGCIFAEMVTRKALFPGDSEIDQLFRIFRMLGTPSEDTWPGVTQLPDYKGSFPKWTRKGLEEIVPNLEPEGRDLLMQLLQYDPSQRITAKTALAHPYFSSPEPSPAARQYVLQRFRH

Casein kinase I isoform gamma-1 (Homo sapiens), sequence (Q9HCP0 whole entry, looked up, canonical isoform): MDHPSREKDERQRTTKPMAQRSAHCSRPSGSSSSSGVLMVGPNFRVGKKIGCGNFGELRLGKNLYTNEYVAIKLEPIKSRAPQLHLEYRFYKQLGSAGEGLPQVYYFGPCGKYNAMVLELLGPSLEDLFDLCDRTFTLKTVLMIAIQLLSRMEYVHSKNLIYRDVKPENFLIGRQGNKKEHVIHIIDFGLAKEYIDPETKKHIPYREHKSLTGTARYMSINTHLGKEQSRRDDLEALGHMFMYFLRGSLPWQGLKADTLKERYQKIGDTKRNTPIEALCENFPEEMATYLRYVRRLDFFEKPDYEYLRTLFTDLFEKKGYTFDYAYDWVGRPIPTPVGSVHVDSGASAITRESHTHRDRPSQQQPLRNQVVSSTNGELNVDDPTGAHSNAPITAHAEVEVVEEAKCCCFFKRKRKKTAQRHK
Casein kinase I isoform gamma-2 (Homo sapiens), sequence (P78368 whole entry, looked up, canonical isoform): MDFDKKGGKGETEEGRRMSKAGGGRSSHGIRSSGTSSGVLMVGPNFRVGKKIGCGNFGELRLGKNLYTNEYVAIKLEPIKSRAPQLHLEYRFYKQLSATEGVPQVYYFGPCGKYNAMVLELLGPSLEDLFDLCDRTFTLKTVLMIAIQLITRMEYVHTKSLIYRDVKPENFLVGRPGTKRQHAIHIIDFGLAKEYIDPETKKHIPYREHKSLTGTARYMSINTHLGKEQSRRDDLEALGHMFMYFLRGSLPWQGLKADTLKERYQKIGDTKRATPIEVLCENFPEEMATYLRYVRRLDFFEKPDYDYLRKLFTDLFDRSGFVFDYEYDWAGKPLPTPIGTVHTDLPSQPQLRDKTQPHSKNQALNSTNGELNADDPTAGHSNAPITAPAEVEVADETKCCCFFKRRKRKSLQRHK
Casein kinase I isoform gamma-3 (Homo sapiens), sequence (Q9Y6M4 whole entry, looked up, canonical isoform): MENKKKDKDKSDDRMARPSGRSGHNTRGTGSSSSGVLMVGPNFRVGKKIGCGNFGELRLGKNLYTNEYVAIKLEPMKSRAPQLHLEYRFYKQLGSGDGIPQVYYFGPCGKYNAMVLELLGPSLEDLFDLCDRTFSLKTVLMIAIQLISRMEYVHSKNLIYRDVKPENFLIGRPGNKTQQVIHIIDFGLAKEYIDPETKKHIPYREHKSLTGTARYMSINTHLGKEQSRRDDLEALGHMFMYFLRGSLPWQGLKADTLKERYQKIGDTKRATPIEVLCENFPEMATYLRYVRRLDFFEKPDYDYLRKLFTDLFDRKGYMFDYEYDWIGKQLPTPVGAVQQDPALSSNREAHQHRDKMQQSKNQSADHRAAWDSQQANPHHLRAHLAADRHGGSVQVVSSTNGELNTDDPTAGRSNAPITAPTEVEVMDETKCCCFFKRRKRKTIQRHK
Cyclin-dependent kinase 1 (Homo sapiens), sequence (P06493 whole entry, looked up): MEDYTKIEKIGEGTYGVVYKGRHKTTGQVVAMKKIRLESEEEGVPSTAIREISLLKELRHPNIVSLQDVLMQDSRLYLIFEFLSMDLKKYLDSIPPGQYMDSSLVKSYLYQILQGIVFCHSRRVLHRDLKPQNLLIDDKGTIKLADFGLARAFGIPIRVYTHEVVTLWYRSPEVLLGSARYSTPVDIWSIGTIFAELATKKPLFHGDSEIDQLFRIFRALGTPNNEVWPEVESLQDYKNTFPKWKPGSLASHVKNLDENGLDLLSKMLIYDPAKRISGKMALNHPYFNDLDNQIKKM
Casein kinase I isoform alpha (Homo sapiens), sequence (P48729 2-337 limits assumed): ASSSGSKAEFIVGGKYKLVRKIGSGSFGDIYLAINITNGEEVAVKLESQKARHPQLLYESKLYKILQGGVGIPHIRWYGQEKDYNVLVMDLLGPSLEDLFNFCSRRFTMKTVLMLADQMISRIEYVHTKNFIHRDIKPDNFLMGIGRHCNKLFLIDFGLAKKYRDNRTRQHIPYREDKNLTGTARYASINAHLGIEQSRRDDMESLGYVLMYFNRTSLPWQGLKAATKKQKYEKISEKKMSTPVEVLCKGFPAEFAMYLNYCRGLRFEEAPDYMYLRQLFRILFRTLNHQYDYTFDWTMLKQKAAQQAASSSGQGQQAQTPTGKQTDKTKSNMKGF

| SMILES | inhibition [1] [%] | inhibition [2] [%] | inhibition [3] [%] | inhibition [4] [%] | inhibition [5] [%] | inhibition [6] [%] | inhibition [7] [%] | inhibition [8] [%] | inhibition [9] [%] | inhibition [10] [%] | inhibition [11] [%] | inhibition [12] [%] | inhibition [13] [%] | inhibition [14] [%] | inhibition [15] [%] | inhibition [16] [%] | inhibition [17] [%] | inhibition [18] [%] | inhibition [19] [%] | inhibition [20] [%] |
| --- | --- | --- | --- | --- | --- | --- | --- | --- | --- | --- | --- | --- | --- | --- | --- | --- | --- | --- | --- | --- |
| Cc1ccc(O)cc1Nc1ccnc2cc(-c3ccccn3)ccc12 | 6.68 | 3.87 | 3.16 | 1.09 | -1.1 | 3.78 | 12.5 | 4.65 | 11 | 2.73 | 6.53 | 4.03 | 6.72 | 0.02 | 1.83 | 0.84 | 6.62 | 3.98 | 4.84 | 1.95 |
| CC(=O)NCc1cccc(C#Cc2cncnc2Nc2ccc(OCc3cccc(F)c3)c(Cl)c2)c1 | 4.8 | 1.79 | 2.15 | 0.5 | 1.59 | -1.4 | -0.4 | 0.6 | 0.01 | -0.69 | 0.99 | -1.04 | -0.37 | 0.28 | 2.88 | 1.01 | -3.16 | 1.24 | 3.29 | 1.84 |
| Fc1ccc(-c2nn3ncccc3c2-c2ccnc(Nc3ccc4c(c3)OCCO4)n2)cc1 | 4.55 | 4.06 | 2.68 | 1.3 | 1.02 | 39.5 | 72.5 | 14.8 | 58.5 | 11.1 | 61.6 | 23.9 | 76.1 | 0.14 | 0.65 | 1.25 | 3.7 | 2.71 | 2.76 | 3.59 |
| CCCN1CCC(c2ccc(Nc3nc(Nc4cc(F)ccc4C(N)=O)c4cc[nH]c4n3)c(OC)c2)CC1 | 10.2 | 82.4 | 94.8 | 63.3 | 91.1 | 31.9 | 67.5 | 23.7 | 72.1 | 20.9 | 72.7 | 35.4 | 79.8 | 1.73 | 6.31 | 1.78 | 0.94 | 7.06 | 11.8 | 4.1 |
| CC(=O)Nc1cccc(C#Cc2cncnc2Nc2ccc(OCc3cccc(F)c3)c(Cl)c2)c1 | 3.45 | 1.34 | 0.24 | 0.06 | -1.88 | -1.79 | 3.28 | 2.22 | 2 | 0.52 | 2.49 | 2.41 | 1.12 | -0.4 | 0.31 | 0.72 | 1.81 | 2 | 0.87 | 1.66 |
| COc1cccc(-c2c[nH]c3c(N/N=C/c4ccncc4)ncnc23)c1 | 34.6 | 1.82 | -0.71 | 0.73 | -2.11 | 5.65 | 7.98 | 1.21 | 4.05 | 0.6 | 4.26 | 1.09 | 4.42 | 42 | 74.2 | 30.4 | 73.7 | 9.46 | 45.5 | 6.61 |
| Fc1ccc(-c2nn3ccccc3c2-c2ccncc2)cc1 | 0.18 | 1.12 | 1.44 | -0.56 | 0.24 | 13.7 | 58.4 | 1.48 | 8.01 | 1.65 | 7.48 | 0.7 | 15.1 | 0.74 | 1.96 | 2.05 | 2.06 | 1.19 | 2.02 | 0.78 |
| CNC(=O)c1cc(-c2ccc(F)cc2)cc(-c2ccc(S(=O)(=O)N3CCCC3)cc2)c1N | 1.13 | 2.57 | 3.21 | 1.51 | 1.66 | 2.27 | 3.11 | 2.3 | 2.21 | 2.4 | 2.38 | 3.27 | 0.61 | -0.56 | 1.19 | 1 | 1.91 | 2.41 | 3.39 | -1.31 |

Reference: ChEMBL document CHEMBL1961873, “Compounds: GSK PKIS; Assays: Nanosyn kinase panel” (2012)
